# This is part of a sample that, as a whole, favours compounds with a hit. Of some 83,000 tested, about 20% had one in any assay.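 For each line, cells grew in 96-well plates with the test compound present at a single concentration for 48 hours.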 Active and inactive are the calls of the source.
# Tested on: HCT-116 colon
# Test: NCI-60 one-dose screen, 48 h (100 = growth as untreated, 0 = no growth, -100 = all killed)
# Conditions: 10 µM unless noted
# Experimental: Growth inhibition of the HCT-116 human tumor cell line is measured as a screen for anti-cancer activity. Cells are grown in 96 well plates and exposed to the test compound for 48 hours. Compounds are tested at a single concentration, which is 10^-5 M for most compounds. The reported endpoint is percent growth (GI% or GIPRCNT), where numbers from 0 - 100% represent growth inhibition, and numbers from -100% - 0 represent cell death. For example, a value of 40 represents 60% growth inhibition. A value of 0 means no net growth occurred over the course of the experiment. A value of -40 indicates 40% of cells at the beginning of the experiment died by the end of the experiment. A value of -100 means all cells are dead at the end of the experiment.
# NCI-60 Human Tumor Cell Lines Screen was performed using the standard one-dose NCI protocol, which is described in more detail at https://dtp.cancer.gov/discovery_development/nci-60/default.htm.
# Compounds with GIPRCNT values below 10 were considered active. Activity score was based on GIPRCNT using the following formula: […]
# Score is 0 for GIPRCNT values of 100 or above, 50 for GIPRCNT values of 0, and 100 for GIPRCNT values of -100.
row,Structure (SMILES),growth
1,C[C@]12C[C@H](O)[C@H]3[C@@H](CCC4=CC(=O)CC[C@@]43C)[C@@H]1CC[C@@H]2O,101% (inactive)
2,NC(Cc1ccc2c(c1)OCO2)c1ccc2c(c1)OCO2 (stereo not given),95.5% (inactive)
3,O=C(c1cccs1)C1NO[N+]([O-])=C1c1cccs1 (stereo not given),25.6% (inactive)
4,NC(Cc1ccc(O)cc1)C(=O)N/N=C/c1ccc(N(CCCl)CCCl)cc1 (stereo not given),84% (inactive)
5,O=C(CF)N(O)c1ccc(/C=C/c2ccccc2)cc1,11.5% (inactive)
6,O=C(N/N=C/c1ccc([N+](=O)[O-])o1)c1cc([N+](=O)[O-])cc([N+](=O)[O-])c1O,92.6% (inactive)
7,CCCCOC(=O)c1ccccc1C(=O)O.CCCCOC(=O)c1ccccc1C(=O)O.[Cu+2],102% (inactive)
8,O=[N+]([O-])c1ccccc1N1CCNCC1,101% (inactive)
9,NC(=O)OCC(CO)(c1ccccc1)c1ccccc1,92.1% (inactive)
10,O=C(CCl)NCNC(=O)CCl,92.1% (inactive)
11,CC1(C)N=C(N)N=C(N)N1c1ccc(OCCCCNC(=O)c2ccc(S(=O)(=O)F)cc2)c(Cl)c1,25.6% (inactive)
12,C[C@@H]1O[C@@H](O[C@H]2CC[C@@]3(C)[C@H](CCC4[C@@H]3C(O)C[C@]3(C)[C@@H](c5ccc(=O)oc5)CC[C@]43O)C2)[C@H](O)[C@H](O)[C@H]1O (stereo not given in full),-79.9% (active)
13,CC[C@]12C=CCN3CC[C@@]4(c5ccc(OC)cc5N(C)[C@H]4[C@@](O)(C(=O)OC)[C@@H]1OC(=O)CCCN1CCN(CCCC(=O)O[C@@H]4[C@]5(CC)C=CCN6CC[C@@]7(c8ccc(OC)cc8N(C)[C@H]7[C@@]4(O)C(=O)OC)[C@@H]65)CC1)[C@@H]32,-84% (active)
14,ClCCN(CCCl)c1nc(Cl)c(C2CC(c3ccc(Cl)cc3)=NN2c2cc(Cl)cc(Cl)c2)s1 (stereo not given),85.8% (inactive)
15,OC1(c2ccccc2F)c2ccccc2C2=NCCN21 (stereo not given),93.3% (inactive)
16,CCCCNCCc1ccccn1,102% (inactive)
17,CNC(=O)Oc1cccc(N(C)C)c1,113% (inactive)
18,CC(C)(C)NCC(O)c1ccccc1Cl (stereo not given),7.48% (active)
19,CC1(C)N=C(N)N=C(N)N1c1cccc(C(=O)Nc2cccc(S(=O)(=O)F)c2)c1,101% (inactive)
20,COc1ccc(-c2ccc(OC)c(OC)c2OC)cc1,15.3% (inactive)

row,Structure (SMILES),growth
1,CC1COC(=O)C1 (stereo not given),102% (inactive)
2,CC(C)(C)[Si](C)(C)OC1[C@@H](O[Si](C)(C)C(C)(C)C)[C@@H](CNC(=O)NC(=O)CF)O[C@H]1n1cnc2c(NC(=O)Nc3ccccc3)ncnc21 (stereo not given in full),21.3% (inactive)
3,C[CH2][Sn]([CH2]C)([CH2]C)[NH]S(=O)(=O)c1ccc(C)cc1,106% (inactive)
4,Cc1cc(N(CCCl)CCCl)ccc1C=Nc1ccc2ccccc2c1,79.9% (inactive)
5,CC(=O)Nc1ccc(Cc2ccc(NC(C)=O)cc2)cc1,94.9% (inactive)
6,O=S(=O)(Cl)c1ccccc1 (tested in a mixture with another compound),99.4% (inactive)
7,O=[As]c1ccc(C(=O)c2ccc(Oc3ccccc3)cc2)cc1 (stereo not given),-99.2% (active)
8,ClCCN(CCCl)c1ccc(C=NCCc2c[nH]c3ccccc23)cc1,79% (inactive)
9,COc1ccc(/C=C\c2cc(OC)c(OC)c(OC)c2)cc1N/C=C\C(=O)c1c[nH]c2ccccc12,2.62% (active)
10,C[C@]12CC[C@H]3[C@@H](C[C@@H]4N=C(c5ccc(O)cc5)S[C@@]45C[C@H](O)CC[C@]35C)[C@@H]1CC[C@@H]2O,43.8% (inactive)
11,NC(=O)NC(=O)CI,36.8% (inactive)
12,Oc1c(Br)cc(Br)cc1Br.[Cu+2],98.4% (inactive)
13,CCOC(=O)/C(C#N)=C/c1ccc(N(CCCl)CCCl)cc1,97% (inactive)
14,CC[C@@H](C)/C=C(C)/C=C/C(=O)c1c(O)c(-c2ccc(O)cc2)cn(O)c1=O,16.7% (inactive)
15,CCCCn1cc(C(=O)/C(C#N)=C/c2cc3ccccc3nc2Cl)c2cc(OC)ccc21,23.6% (inactive)
16,CC(=O)N(C)C1=Nc2ccc(Cl)cc2C(c2ccccc2)=[N+]([O-])C1,99.3% (inactive)
17,CC(C)(O)/C=C/C(=O)[C@](C)(O)[C@H]1[C@H](O)C[C@@]2(C)[C@@H]3CC=C4[C@@H](C=C(O)C(=O)C4(C)C)[C@]3(C)C(=O)C[C@]12C,-53.5% (active)
18,Cc1cc(NC(=O)/C=C/c2ccc([N+](=O)[O-])cc2)ccc1S(=O)(=O)F,113% (inactive)
19,CCOCC1(CCc2ccccc2)C(=O)NC(=S)NC1=O,101% (inactive)
20,C[CH2][Pb]([CH2]C)([CH2]C)[O]C(=O)COC,-29.7% (active)

# From PubChem BioAssay (NCI)
